Counter-ions that a name gives are not always drawn. ± gives the standard deviation of the averaged measurements. The full ranking holds about 1,900 compounds; the median of “normalised cell viability (NPI; 0 = phenylarsine oxide control, 1 = DMSO control)” is about 1, and the lowest 2% start at about 0.039. This excerpt belongs to a sample that is enriched for the lowest values.
Tested on: NCI-H1944
Test: normalised cell viability (NPI; 0 = phenylarsine oxide control, 1 = DMSO control) (fraction of DMSO control); NCI-H1944 is a non-small cell lung cancer line; higher = more viable cells (less compound toxicity)
Details: 6 days
[1] = glucocorticoid arm: hydrocortisone 2.75 uM co-treatment, compound 1 µM
[2] = glucocorticoid arm: hydrocortisone 2.75 uM co-treatment, compound 5 µM
[3] = glucocorticoid arm: hydrocortisone 2.75 uM pre-treated 2 days and continued, compound 1 µM
[4] = glucocorticoid arm: hydrocortisone 2.75 uM pre-treated 2 days and continued, compound 5 µM
[5] = glucocorticoid arm: vehicle, compound 1 µM
[6] = glucocorticoid arm: vehicle, compound 5 µM
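Also: CTB read-out in 384-well plates, triplicate wells, NPI normalised per plate against 1 µM phenylarsine oxide (0) and 0.1% DMSO (1) controls.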

Row | Compound | normalised cell viability [1] | normalised cell viability [2] | normalised cell viability [3] | normalised cell viability [4] | normalised cell viability [5] | normalised cell viability [6]
1 | COc1cc2c(cc1OC)[C@@H](c1ccccc1)CN(C)CC2 | 0.9913 ± 0.006 | 1.023 ± 0.0058 | 1.02 ± 0.011 | 1.01 ± 0.019 | 0.9883 ± 0.0015 | 0.9863 ± 0.0055
2 | Nc1nc(N)c(N=O)c(OCC2CCCCC2)n1 | 1.02 ± 0.011 | 1.05 ± 0.017 | 1.037 ± 0.0058 | 1.023 ± 0.0058 | 1 | 0.978 ± 0.019
3 | Clc1ccc(C2(c3ccc(-c4cn[nH]c4)cc3)CCNCC2)cc1 | 0.968 ± 0.012 | 0.9977 ± 0.0021 | 0.975 ± 0.011 | 1.006 ± 0.0075 | 0.9947 ± 0.0051 | 0.939 ± 0.015
4 | CC(C)NCC(O)c1ccc(O)c(O)c1 (racemic) [(±)-Isoproterenol hydrochloride] | 1.01 ± 0.011 | 1.03 ± 0.042 | 1.01 | 1.04 ± 0.064 | 0.99967 ± 0.00058 | 1.02 ± 0.021
5 | N[C@@H](CCCC(=O)O)C(=O)O [L-2-aminoadipic acid] | 0.9947 ± 0.0055 | 0.991 ± 0.015 | 0.997 ± 0.013 | 0.97 ± 0.018 | 0.979 ± 0.014 | 0.9823 ± 0.0067
6 | O=C(NC1CCNCC1)c1n[nH]cc1NC(=O)c1c(Cl)cccc1Cl | 0.225 ± 0.03 | 0.0298 ± 0.0013 | 0.349 ± 0.039 | 0.149 ± 0.015 | 0.0396 ± 0.029 | 0.0072 ± 0.00086
7 | NC(=O)Nc1cc(-c2cccc(F)c2)sc1C(=O)N[C@H]1CCCNC1 | 0.65 ± 0.013 | 0.45 ± 0.024 | 0.93 ± 0.021 | 0.7733 ± 0.0071 | 0.338 ± 0.012 | 0.158 ± 0.015
8 | CN1CCCN(C(=O)c2cccc(-c3ccc(/C=C4/C(=O)Nc5ccc(Cl)cc54)o3)c2)CC1 | 0.717 ± 0.032 | 0.214 ± 0.24 | 0.937 ± 0.021 | 0.887 ± 0.059 | 0.282 ± 0.017 | 0.00113 ± 0.00047
9 | Cc1[nH]c(/C=C2\C(=O)Nc3ccc(S(=O)(=O)N(C)c4cccc(Cl)c4)cc32)c(C)c1C(=O)N1CCN(C)CC1 | 0.9913 ± 0.0072 | 0.986 ± 0.012 | 1.003 ± 0.0058 | 0.989 ± 0.014 | 0.969 ± 0.01 | 0.849 ± 0.036
10 | CN1CCN(C(=O)c2cc3cc(Cl)ccc3[nH]2)CC1 | 1.027 ± 0.0058 | 1.023 ± 0.0058 | 1.013 ± 0.0058 | 1.03 ± 0.021 | 1.007 ± 0.0058 | 1.01 ± 0.01
11 | NC1(Cc2ccc(Cl)cc2)CCN(c2ncnc3[nH]ccc23)CC1 | 0.901 ± 0.034 | 0.602 ± 0.08 | 0.934 ± 0.014 | 0.68 ± 0.045 | 0.9813 ± 0.0087 | 0.827 ± 0.068
12 | CC1(C)CCC(NC(=O)[C@@H](N)CCC(=O)O)CC1 | 0.979 ± 0.013 | 0.975 ± 0.016 | 0.999 ± 0.011 | 0.982 ± 0.046 | 0.9703 ± 0.0085 | 0.985 ± 0.012
13 | OC(CCN1CCCCC1)(c1ccccc1)C1CCCCC1 (racemic) [DL-Trihexyphenidyl hydrochloride] | 0.99967 ± 0.00058 | 0.998 ± 0.013 | 1.03 ± 0.021 | 1.02 ± 0.011 | 0.995 ± 0.007 | 1.001 ± 0.0085

From the supplement of paper PMC8285479
